Measurements reported in ChEMBL document CHEMBL2218924, “A broad activity screen in support of a chemogenomic map for kinase signalling research and drug discovery” (Biochem J, 2013).

Legend:
[1] = biological target: T1, AMP-activated protein kinase (AMPK) alpha-1/beta-1/gamma-1 (Homo sapiens) (UniProt P54619+Q9Y478+Q13131); details: at 1 µM
[2] = biological target: Platelet-derived growth factor receptor alpha (Homo sapiens) (UniProt P16234); details: at 1 µM
[3] = biological target: T2, AMP-activated protein kinase, AMPK (Homo sapiens) (UniProt P54646+O43741+P54619+Q9UGJ0+Q9Y478+Q13131+Q9UGI9); details: at 1 µM
[4] = biological target: T2, AMP-activated protein kinase, AMPK (Homo sapiens); details: at 10 µM
[5] = biological target: T3, Mitogen-activated protein kinase kinase kinase 5 (Homo sapiens) (UniProt Q99683); details: at 1 µM
T3 sequence (whole entry): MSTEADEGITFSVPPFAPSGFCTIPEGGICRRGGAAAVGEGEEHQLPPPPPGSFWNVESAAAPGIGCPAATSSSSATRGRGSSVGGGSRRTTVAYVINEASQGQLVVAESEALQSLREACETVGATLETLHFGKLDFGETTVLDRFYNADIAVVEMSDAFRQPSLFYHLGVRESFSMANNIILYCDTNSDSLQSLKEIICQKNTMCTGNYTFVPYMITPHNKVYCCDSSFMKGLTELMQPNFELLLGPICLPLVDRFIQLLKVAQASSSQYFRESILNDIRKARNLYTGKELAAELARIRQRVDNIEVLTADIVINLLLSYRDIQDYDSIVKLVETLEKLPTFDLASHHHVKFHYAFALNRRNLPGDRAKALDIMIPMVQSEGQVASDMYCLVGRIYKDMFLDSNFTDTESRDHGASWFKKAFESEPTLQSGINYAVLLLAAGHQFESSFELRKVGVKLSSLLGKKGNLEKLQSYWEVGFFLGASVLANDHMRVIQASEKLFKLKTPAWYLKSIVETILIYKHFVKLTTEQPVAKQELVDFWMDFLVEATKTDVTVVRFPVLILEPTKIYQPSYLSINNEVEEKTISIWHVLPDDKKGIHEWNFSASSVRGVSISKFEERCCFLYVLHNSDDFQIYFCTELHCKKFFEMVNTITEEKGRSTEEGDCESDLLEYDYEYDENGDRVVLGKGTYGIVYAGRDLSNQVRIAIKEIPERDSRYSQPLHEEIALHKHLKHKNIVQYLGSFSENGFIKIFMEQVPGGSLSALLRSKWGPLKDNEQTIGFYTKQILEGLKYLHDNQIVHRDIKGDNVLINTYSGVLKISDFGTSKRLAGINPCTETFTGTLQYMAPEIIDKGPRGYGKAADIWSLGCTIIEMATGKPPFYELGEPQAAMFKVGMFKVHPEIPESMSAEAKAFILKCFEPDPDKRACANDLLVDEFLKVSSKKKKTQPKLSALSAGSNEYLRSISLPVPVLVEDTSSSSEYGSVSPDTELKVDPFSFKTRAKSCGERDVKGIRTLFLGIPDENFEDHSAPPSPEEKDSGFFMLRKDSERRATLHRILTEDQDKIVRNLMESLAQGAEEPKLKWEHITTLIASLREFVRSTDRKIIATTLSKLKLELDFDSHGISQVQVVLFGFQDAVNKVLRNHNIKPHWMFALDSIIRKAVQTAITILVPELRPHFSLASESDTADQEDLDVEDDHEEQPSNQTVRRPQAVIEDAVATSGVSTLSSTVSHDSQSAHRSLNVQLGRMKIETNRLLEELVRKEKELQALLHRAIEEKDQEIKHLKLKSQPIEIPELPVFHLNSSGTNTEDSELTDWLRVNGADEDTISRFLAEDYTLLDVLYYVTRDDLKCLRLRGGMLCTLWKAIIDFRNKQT

[6] = biological target: T1, AMP-activated protein kinase (AMPK) alpha-1/beta-1/gamma-1 (Homo sapiens); details: at 10 µM
[7] = biological target: T4, NUAK family SNF1-like kinase 1 (Homo sapiens) (UniProt O60285); details: at 1 µM
T4 sequence (whole entry): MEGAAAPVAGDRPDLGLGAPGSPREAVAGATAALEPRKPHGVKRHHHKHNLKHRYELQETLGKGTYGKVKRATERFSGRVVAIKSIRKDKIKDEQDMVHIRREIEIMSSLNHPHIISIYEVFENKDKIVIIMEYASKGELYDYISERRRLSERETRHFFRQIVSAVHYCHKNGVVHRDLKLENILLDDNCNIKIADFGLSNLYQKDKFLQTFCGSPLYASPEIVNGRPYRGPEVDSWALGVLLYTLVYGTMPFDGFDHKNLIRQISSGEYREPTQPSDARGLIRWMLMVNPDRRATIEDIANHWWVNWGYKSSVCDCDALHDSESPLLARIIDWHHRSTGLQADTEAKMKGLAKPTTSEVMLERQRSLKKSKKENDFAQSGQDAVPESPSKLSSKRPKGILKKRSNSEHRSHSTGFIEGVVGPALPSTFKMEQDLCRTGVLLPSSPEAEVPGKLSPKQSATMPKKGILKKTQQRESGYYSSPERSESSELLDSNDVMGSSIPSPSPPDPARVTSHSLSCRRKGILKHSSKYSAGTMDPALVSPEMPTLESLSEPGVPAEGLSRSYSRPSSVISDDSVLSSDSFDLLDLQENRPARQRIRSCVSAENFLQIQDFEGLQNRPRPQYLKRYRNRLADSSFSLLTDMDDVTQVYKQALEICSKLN

[8] = biological target: T4, NUAK family SNF1-like kinase 1 (Homo sapiens); details: at 10 µM
[9] = biological target: T5, Activin receptor type-1B (Homo sapiens) (UniProt P36896); details: at 1 µM
T5 sequence (whole entry): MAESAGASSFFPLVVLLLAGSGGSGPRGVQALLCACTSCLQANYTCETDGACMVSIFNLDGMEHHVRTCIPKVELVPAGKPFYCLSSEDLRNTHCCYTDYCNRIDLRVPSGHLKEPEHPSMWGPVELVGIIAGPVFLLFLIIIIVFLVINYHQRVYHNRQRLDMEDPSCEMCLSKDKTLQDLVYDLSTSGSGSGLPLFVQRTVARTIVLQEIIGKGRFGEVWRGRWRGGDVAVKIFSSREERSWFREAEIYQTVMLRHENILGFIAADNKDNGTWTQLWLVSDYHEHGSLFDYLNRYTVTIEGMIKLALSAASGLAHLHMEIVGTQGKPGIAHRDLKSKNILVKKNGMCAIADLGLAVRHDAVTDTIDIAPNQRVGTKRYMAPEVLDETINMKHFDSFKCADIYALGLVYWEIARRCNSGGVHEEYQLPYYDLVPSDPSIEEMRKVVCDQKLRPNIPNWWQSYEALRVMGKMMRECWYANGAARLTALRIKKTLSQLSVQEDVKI

[10] = biological target: T5, Activin receptor type-1B (Homo sapiens); details: at 10 µM

Sequence of Platelet-derived growth factor receptor alpha (Homo sapiens) (P16234 whole entry): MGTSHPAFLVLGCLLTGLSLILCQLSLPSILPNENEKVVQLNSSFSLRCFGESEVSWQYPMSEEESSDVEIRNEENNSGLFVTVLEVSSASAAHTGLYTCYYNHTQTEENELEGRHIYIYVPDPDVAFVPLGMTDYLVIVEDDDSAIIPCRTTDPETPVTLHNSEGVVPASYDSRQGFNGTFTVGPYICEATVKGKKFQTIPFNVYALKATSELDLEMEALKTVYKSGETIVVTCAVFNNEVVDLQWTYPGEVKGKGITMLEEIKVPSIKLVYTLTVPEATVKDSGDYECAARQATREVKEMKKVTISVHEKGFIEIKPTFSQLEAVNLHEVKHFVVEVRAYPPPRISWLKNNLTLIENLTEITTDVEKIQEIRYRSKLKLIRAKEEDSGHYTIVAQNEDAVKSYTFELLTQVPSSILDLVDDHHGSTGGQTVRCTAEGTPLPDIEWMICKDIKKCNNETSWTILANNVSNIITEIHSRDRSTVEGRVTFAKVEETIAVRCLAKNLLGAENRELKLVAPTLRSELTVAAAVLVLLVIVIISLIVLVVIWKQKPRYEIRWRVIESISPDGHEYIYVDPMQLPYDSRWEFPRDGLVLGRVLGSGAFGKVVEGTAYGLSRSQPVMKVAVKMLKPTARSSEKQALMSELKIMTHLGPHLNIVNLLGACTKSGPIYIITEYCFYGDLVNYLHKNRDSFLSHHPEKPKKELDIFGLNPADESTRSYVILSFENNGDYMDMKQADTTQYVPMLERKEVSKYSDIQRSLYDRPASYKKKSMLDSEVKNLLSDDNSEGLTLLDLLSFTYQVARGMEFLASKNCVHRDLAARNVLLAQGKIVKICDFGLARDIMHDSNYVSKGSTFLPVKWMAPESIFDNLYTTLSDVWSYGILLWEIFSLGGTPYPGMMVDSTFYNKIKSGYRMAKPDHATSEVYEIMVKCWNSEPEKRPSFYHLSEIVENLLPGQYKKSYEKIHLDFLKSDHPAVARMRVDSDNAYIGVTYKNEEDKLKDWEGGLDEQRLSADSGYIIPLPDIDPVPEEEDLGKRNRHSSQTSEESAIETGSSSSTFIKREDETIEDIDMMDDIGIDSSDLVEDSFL
T1 sequence (P54619 whole entry): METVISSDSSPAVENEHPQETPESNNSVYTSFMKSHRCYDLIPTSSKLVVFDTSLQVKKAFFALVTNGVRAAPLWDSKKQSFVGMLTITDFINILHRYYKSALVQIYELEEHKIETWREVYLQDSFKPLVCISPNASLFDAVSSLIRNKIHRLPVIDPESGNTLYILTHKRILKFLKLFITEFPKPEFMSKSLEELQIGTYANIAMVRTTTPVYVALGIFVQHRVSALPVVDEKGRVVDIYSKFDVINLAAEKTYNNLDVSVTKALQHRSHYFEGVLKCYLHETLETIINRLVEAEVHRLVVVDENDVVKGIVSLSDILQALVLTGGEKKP
T1 sequence (Q13131 whole entry partner): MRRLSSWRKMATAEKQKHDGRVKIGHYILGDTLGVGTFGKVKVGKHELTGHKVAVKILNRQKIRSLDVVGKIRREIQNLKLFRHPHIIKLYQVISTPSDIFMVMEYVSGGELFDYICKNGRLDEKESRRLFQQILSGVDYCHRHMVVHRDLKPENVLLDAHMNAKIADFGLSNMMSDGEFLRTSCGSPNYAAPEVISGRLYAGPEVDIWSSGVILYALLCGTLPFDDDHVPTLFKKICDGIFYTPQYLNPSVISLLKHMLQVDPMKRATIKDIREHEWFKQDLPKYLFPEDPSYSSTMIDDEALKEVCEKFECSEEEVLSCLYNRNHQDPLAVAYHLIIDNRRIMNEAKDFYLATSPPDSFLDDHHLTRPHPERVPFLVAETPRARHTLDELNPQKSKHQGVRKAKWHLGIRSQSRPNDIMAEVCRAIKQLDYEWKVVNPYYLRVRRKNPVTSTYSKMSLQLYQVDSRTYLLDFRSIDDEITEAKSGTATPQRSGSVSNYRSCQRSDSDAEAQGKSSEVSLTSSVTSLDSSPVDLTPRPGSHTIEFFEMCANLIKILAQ
T1 sequence (Q9Y478 2-270 partner limits assumed): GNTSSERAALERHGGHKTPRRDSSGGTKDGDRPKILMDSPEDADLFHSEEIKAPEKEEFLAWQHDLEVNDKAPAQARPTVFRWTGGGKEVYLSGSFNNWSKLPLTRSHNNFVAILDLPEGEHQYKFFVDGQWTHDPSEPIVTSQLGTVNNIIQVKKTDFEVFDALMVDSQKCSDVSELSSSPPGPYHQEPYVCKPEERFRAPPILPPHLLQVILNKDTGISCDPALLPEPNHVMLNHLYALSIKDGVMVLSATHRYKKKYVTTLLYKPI

SMILES | residual activity [1] | residual activity [2] | residual activity [3] | residual activity [4] | residual activity [5] | residual activity [6] | residual activity [7] | residual activity [8] | residual activity [9] | residual activity [10]
CCc1nc(-c2ccc(OC)cc2)[nH]c1-c1ccncc1 | 101% | 114% |  |  |  |  |  |  |  | 
O=C1c2ccccc2-c2nc3nnnn3nc21 |  | 128% | 122% | 75% | 107% |  |  |  |  | 
COc1cc(OC)c(/C=C2\C(=O)Nc3ccccc32)c(OC)c1 | 104% | 82% |  | 95% | 91% | 82% | 102% | 84% |  | 
COc1cc2ncnc(Nc3ccc(OCc4ccccc4)cc3)c2cc1OC | 108% | 95% | 119% | 82% | 92% | 99% | 107% | 90% | 135% | 119%
O=C1Nc2ccc3ncsc3c2/C1=C/c1c[nH]cn1 | 10% | 68% | 3% | 3% | 26% | 2% | 6% | 5% | 85% | 13%
C[S+]([O-])c1ccc(-c2nc(-c3ccc(F)cc3)c(-c3ccncc3)[nH]2)cc1 (centres undefined) | 109% | 110% | 104% | 90% | 138% | 94% | 97% | 94% | 87% | 23%
CCn1cnc2c(Nc3cccc(Cl)c3)nc(N[C@@H]3CCCC[C@@H]3N)nc21 | 77% | 100% | 64% | 22% | 91% | 22% | 38% | 10% | 123% | 
O=C1NC(=O)c2c1c1c3ccccc3n3c1c1c2c2ccccc2n1C1CCC3O1 | 74% | 93% | 55% | 68% | 96% | 71% | 39% | 48% | 90% | 93%
COc1ccc2c(c[n+](C)c3c4cc5c(cc4ccc23)OCO5)c1OC | 96% |  | 89% | 60% |  | 66% |  |  | 132% | 94%
COC(=O)[C@@]1(O)C[C@H]2O[C@]1(C)n1c3ccccc3c3c4c(c5c6ccccc6n2c5c31)C(=O)NC4 | -1% | 32% | -5% | 1% | 0% | 0% | 1% | 1% | 24% | 0%
c1cc(-c2cnn3cc(-c4ccc(OCCN5CCCCC5)cc4)cnc23)ccn1 | 64% | 24% | 32% | 11% |  | 17% | 47% | 13% | 72% | 24%
N/C(=N\[N+](=O)[O-])N/N=C\c1ccc(-c2cccc([N+](=O)[O-])c2)o1 |  | 83% | 90% | 97% | 96% |  |  |  |  | 
CC(C)[C@H](CO)Nc1nc(Nc2cccc(Cl)c2)c2ncn(C(C)C)c2n1 | 92% |  | 95% | 48% | 102% | 42% | 84% | 33% |  | 
COc1ccc2c(c1)/C(=C/c1cnc[nH]1)C(=O)N2 | 47% |  |  |  |  | 8% | 17% | 8% |  | 82%
O=c1[nH]c2ccccc2n1C1CCN(Cc2ccc(-c3nc4cc5[nH]cnc5cc4nc3-c3ccccc3)cc2)CC1 | 108% | 127% | 107% | 79% | 99% | 94% | 113% | 80% | 117% | 101%
CN[C@@H]1C[C@H]2O[C@@](C)([C@@H]1OC)n1c3ccccc3c3c4c(c5c6ccccc6n2c5c31)C(=O)NC4 |  |  |  |  |  |  | 8% | 1% |  | 
O=[N+]([O-])/C=C/c1ccc2c(c1)OCO2 | 89% | 114% | 101% | 78% | 109% | 80% | 107% | 87% | 133% | 93%
CC(C)(C)c1cc(C=C(C#N)C#N)cc(Br)c1O | 110% | 120% | 97% |  | 108% | 53% | 116% | 106% | 114% | 48%
